# CtBP-E1A inh: CtBP/E1A binding inhibition | AID 651724 | AlphaScreen GST-E1A/His-CtBP binding, 1536-well; active compounds read low | 340,000 compounds, 0.49% hits | activity change, % (concentration not given with the values); in the data active means activity change below about -65%; inconclusive means mostly about -30% to -63%; further: on the % scale 0 is the no-effect control and ±100 the full control effect
#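 In 5 uL wells, 23 nL compound meets equimolar GST-E1A and His-CtBP (5X stock 125 nM each) for 2 h, 37 °C. Beads (5X, 50 ug/mL) then 1 h, 37 °C, dark.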
# Six1-Eya2 blk: inhibitors of human Six1/Eya2 interaction; Q15475+O00167; AlphaScreen GST-Six1/His-Eya2 binding, biochemical; active compounds read low; activity change, % (no concentration beside the values); 360,000 compounds, 0.56% hits; AID 651725; in the data active means activity change below about -65%; inconclusive means mostly about -30% to -63%; further: on the % scale 0 is the no-effect control and ±100 the full control effect
#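 GST-Six1 + His-Eya2 (5X stock: 250/500 nM); Tris pH 8.0, 300 mM NaCl, 0.05% BSA, 0.02% Tween 20; GSH donor/Ni acceptor beads; 1 h 37 °C dark; AlphaScreen readout.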
# JMJD2A Tudor inh: JMJD2A Tudor domain (human) inhibition. O75164. AlphaScreen JMJD2A-Tudor / H3K4me3 peptide binding. Potency, µM (series often up to 114 µM), without a hit: at the highest dose activity change, negative = inhibition, hits mostly inhibitors. 390,000 compounds, 4.4% hits. AID 504339; further: potency means the concentration at half of the fitted maximal effect; on the % scale 0 is the no-effect control and ±100 the full control effect; nearly all actives have a fitted effect of over 50% in size
# BAZ2B inh: inhibitors of human BAZ2B bromodomain; Q9UIF8; AlphaScreen BAZ2B-H3K14Ac peptide displacement; Potency, µM (titrated, usually from 114 µM), for the others: at the top dose activity change, negative = inhibition, usual class: inhibitors; 360,000 compounds, 4.4% hits; AID 504333; further: potency means the concentration at half of the fitted maximal effect; on the % scale 0 is the no-effect control and ±100 the full control effect; nearly all actives have a fitted effect of over 60% in size
#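 Protein-peptide AlphaScreen: BAZ2B 50 nM, b-H3K14Ac 50 nM, 1x PBS pH 7.4 + 0.01% Tween-20. Preincubation 30 min RT; cpd 30 min RT (top 110 uM); beads 20 min RT, light-protected.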
# HP1b binding inh: HP1-beta chromodomain-methylated histone interaction inhibition; P83916; Potency, µM (series often up to 114 µM), for the others: at the top dose activity change, negative = inhibition, actives largely listed as inhibitors; 390,000 compounds, 0.56% hits; AlphaScreen HP1-beta / biotin-H3K9me3 peptide binding; further: potency means the concentration at half of the fitted maximal effect; nearly all actives have a fitted effect of over 70% in size
#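 AlphaScreen: HP1-beta (50 nM) preformed 30 min with biotin-H3(1-18)K9me3 peptide (50 nM) in PBS pH 7.4, 0.01% Tween-20. Compound added for 30 min at RT, then streptavidin donor/nickel chelate acceptor beads (10 ug/mL) for 30 min.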
# G9a inh: inhibitors of human histone lysine methyltransferase G9a | G9a H3K9 monomethylation, AlphaScreen, 2 h | Q96KQ7 | Potency, µM (highest dose often 102 µM), for the others: at the highest dose activity, negative = inhibition, hits mostly inhibitors | 350,000 compounds, 8.8% hits; further: potency means the concentration at half of the fitted maximal effect; on the % scale 0 is the no-effect control and ±100 the full control effect; nearly all actives have a fitted effect of over 75% in size
#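 Step 1: enzyme (final 20 nM) with compound, 15 min RT. Step 2: substrate peptide 500 nM and SAM 20 uM, 2 h RT. Step 3: anti-H3K9me1 antibody and AlphaScreen beads, 10 min, then plate read.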
# * = called active by the depositor; u = inconclusive; x = not tested or not shown; [ ] = another dose, or the depositor's remark. Rows were chosen to be rich in hits. Some 10% of all compounds tested hit in one or more screens of this group. Unless noted, the call rests on the fitted dose curve; in most records, active means well fitted inhibition curve with a large enough effect; inconclusive means small, poorly fitted or top-dose-only effect; inactive means no such curve, though single readings can be large or run the other way.
SMILES,CtBP-E1A inh,Six1-Eya2 blk,JMJD2A Tudor inh,BAZ2B inh,HP1b binding inh,G9a inh
CCCCNC(=S)NCCN1CCN(C(=S)NCCCC)CC1,-13.2,-1.9,-12.7%,-36.7%,32.9%,-0.4%
Nc1ccc(Nc2ccccc2)c(S(=O)(=O)O)c1,-9.7,-22.8,u,56.2µM*,-2.4%[57 µM],44.7µM*
NC(=O)c1ccccc1OCC(=O)N1CCC(Cc2ccccc2)CC1,1.0,2.9,-9.1%,-4.2%,41.0%,0.5%[12.7 µM]
CCCNC(=O)COC(=O)/C=C/c1ccc(C)o1,-18.5,3.7,-14.9%,-15.8%,22.9%,50.1µM*
Cn1nnnc1SCCCNCc1cc(Cl)ccc1OCc1ccc(F)cc1,x,x,-26.2%,-10.0%,37.0%,-31.0%[59 µM]
Cc1[nH]c2ccc(C(=O)N3CCN(c4ccc(F)cc4)CC3)cc2c1C,-14.8,-23.8,50.1µM*,35.5µM*,-24.0%,79.4µM*
COc1ccc(S(=O)(=O)Nc2ccc3c(c2)sc(=O)n3C)cc1Cl,x,x,-19.2%,-8.8%,11.5%[57 µM],-24.4%[59 µM]
COCCCNC(=O)c1cc2c(-c3cccc(OC)c3)nn(C)c2s1,u,-27.2,-14.1%,2.4%,53.1%,21.6%
NS(=O)(=O)c1ccc(NC(=S)NCc2ccco2)cc1,0.0,-4.6,-29.1%,u,u,3.16µM*
COc1cc(NC(=O)c2ccc(S(=O)(=O)N(C)c3ccccc3OC)cc2)cc(OC)c1,-8.4,-30.0,-16.6%,x,15.3%,x
Nc1cccc(-c2c[nH]c3ncc(-c4cccnc4)cc23)c1,x,-24.9,17.8µM*,x,3.4%,x
CCOC(=O)Cn1c(=O)cc(C)c2c(C)nn(-c3cccc(F)c3)c21,x,x,25.7%,29.6%,-4.9%,51.0%[59 µM]
COc1cc(OC)c(OC)cc1CN1CCN(Cc2cccn2C)CC1,2.7,-6.5,3.55µM*,39.8µM*,25.1µM*,3.55µM*
CN(C)CCCn1c(SCC(=O)N2c3ccccc3Sc3ccccc32)nc2ccccc2c1=O,-23.6,-8.8,u,u,u,39.8µM*
COc1cccc(CNS(=O)(=O)c2ccc3[nH]c4c(c3c2)CCCCC4)c1,x,x,u,-30.2%[57.1 µM],u,u
Cc1ccc(C(=O)c2cc3c(cc2[N+](=O)[O-])OCCO3)cc1,-6.1,-14.9,u,56.2µM*,-17.9%,u
Cc1ccc(-n2c(SCC(N)=O)nnc2-c2ccccn2)cc1,-13.6,-25.0,u,25.1µM*,36.1%,11.3%[12.7 µM]
O=S1(=O)CCC(NC(=S)N2CCCCC2)C1 (configuration not stated),2.0,2.5,-10.7%,9.4%,24.7%,11.5%[59 µM]
CCOc1ccc(NC(=O)c2ccc3c(SCC(=O)O)c4c(nc3c2)CCC4)cc1,x,x,-32.1%,-16.5%,-10.9%,-35.5%[59 µM]
Cc1ccc2c(c1)/C(=C/c1ccc(F)cc1)C(=O)N2,x,-0.8,u,-33.8%,-6.4%,-24.0%
O=C(CN1C(=O)c2ccccc2C1=O)c1ccc(F)cc1,11.5,4.1,-6.8%,6.6%,9.9%,-13.7%[2.33 µM]
C#CCOCCOCCOCCNc1nc(N2CCN(C(=O)[C@H](CCCCN)n3cc(C(N)CO)nn3)CC2)nc(N2CCN(C(=O)[C@H](CCC(=O)O)n3cc(C(N)Cc4ccc(O)cc4)nn3)CC2)n1 (some centres not stated),x,x,x,17.8µM*,x,u
Cc1ccc(S(=O)(=O)c2nc(-c3ccc(F)cc3)oc2N2CCOCC2)cc1,-2.2,1.2,-17.9%,-32.1%,16.1%,35.5µM*
N=c1c2c(ccn1-c1ccccc1)Oc1ccc3ccccc3c1C2c1ccccc1 (configuration not stated),x,x,39.8µM*,x,x,x
O=C(O)c1cc(O)c2c(c1)C(=O)c1cc(O)cc(O)c1C2=O,-16.4,u,u,50.1µM*,-37.9%,-32.2%[12.7 µM]
SMILES,CtBP-E1A inh,Six1-Eya2 blk,JMJD2A Tudor inh,BAZ2B inh,HP1b binding inh,G9a inh
O=C(CSc1ncccn1)NNC(=O)c1ccccc1,-8.5,-1.5,-12.8%,x,15.2%,x
O=C(C1=C(O)C(=O)N(CCc2ccccc2)C1c1cccnc1)c1ccco1 (configuration not stated),0.5,2.4,-17.7%,u,20.7%,u
Cc1c(CCC(=O)O)c(=O)oc2cc3occ(-c4ccc(Br)cc4)c3cc12,u,u,-23.2%,-21.3%,u,u
Cc1ccc(Cn2ncc3c4sc(C)cc4n(C)c3c2=O)cc1,x,x,-22.6%,x,x,x
O=C(CSc1n[nH]c(-c2cccnc2)n1)Nc1cccc(Cl)c1,3.9,3.8,-9.2%,2.3%,81.9%,50.1µM*
CCOC(=O)c1c(NC(C)=O)sc2c(OC)c(Br)ccc12,56.6,0.0,-8.7%,10.2%,29.7%,u
COCCCN1CN(S(=O)(=O)c2ccc(Cl)cc2)c2nc3ccccc3nc21,-1.0,-2.7,-31.1%,-28.9%,8.9%,28.2µM*
Cc1cc(C)cc(OCC(=O)Nc2nc(-c3cccnc3)cs2)c1,-2.3,0.8,-14.2%,-5.0%,u,10µM*
O=C(COc1ccc(F)cc1Cl)Nc1cccc(S(=O)(=O)N2CCCCCC2)c1,-9.9,6.5,-3.5%,12.9%,53.1%,-5.9%[59 µM]
Cc1cc(C(=O)NP(=O)(N2CC(C)OC(C)C2)N2CC(C)OC(C)C2)c(C)n1C1CC1 (configuration not stated),-5.3,0.1,-14.6%,u,-3.4%,44.7µM*
O=C(N/N=C/c1ccc(C(=O)O)cc1)C(=O)N1CCCCCC1,-3.8,0.0,-2.3%,0.6%,21.6%,x
Cc1cc(-c2csc(NC(=O)c3ccc(C#N)cc3)n2)c(C)n1Cc1ccccc1,-12.7,1.7,-26.0%,7.8%,28.6%,44.7µM*
Fc1cccc(-c2nnn3c2nc(NC2CCCCC2)c2ccccc23)c1,x,x,57.3%,52.3%,164.7%,16.8%[59 µM]
O=C(COc1ccccc1)Nc1ccc(C(=O)OCc2cc(=O)n3nc(C4CC4)sc3n2)cc1,x,x,-1.3%,-2.2%,16.4%,4.3%[12.7 µM]
O=[N+]([O-])c1cc(CN2CCN(c3ccccc3)CC2)c(O)c2ncccc12,-94.6*,-90.8*,10µM*,3.16µM*,17.8%,u
CNC(=O)c1sc(-c2cccs2)nc1C,-0.9,-1.8,0.0%,x,27.6%,44.7µM*
Cc1c(O)ccc(C(=O)CN2CCN(c3ccccc3)CC2)c1O,x,5.1,2.3%,u,86.7%,44.7µM*
O=C(Cc1csc(NC(=O)Nc2ccc(Cl)cc2)n1)NC1CCCC1,-3.0,-1.3,-17.8%,-27.7%,18.8%,u
Cc1ccc(C(=O)OCC(=O)NCCNC(=O)COC(=O)c2ccc(C)o2)o1,-18.6,8.2,-4.1%,-7.8%,18.0%,56.2µM*
CCCS(=O)(=O)c1ncc(Cl)c(C(=O)N(Cc2ccccc2)Cc2ccco2)n1,x,x,-28.5%,-13.7%,23.9%,u
S=C(Nc1ccc(Cl)cc1)Nc1ccc2c(c1)OCCO2,1.6,-4.4,-15.4%,-25.7%,9.1%,x
CN(C)S(=O)(=O)N1CCC(n2cnc3cccnc32)CC1,x,x,-1.0%,-0.1%,36.9%,0.4%[59 µM]
Cc1ccc(C)c(S(=O)(=O)c2cnc(SCC(=O)Nc3ccc(F)cc3F)[nH]c2=O)c1,x,x,-17.1%,1.9%,28.4%,-1.0%[59 µM]

# Compound activity: PubChem, National Center for Advancing Translational Sciences (NCATS)
